# Key:
# Assay in all cases: SPOT peptide array binding signal intensity (averaged, normalized) (arbitrary units (background-subtracted, floor 0; scale differs between SH3 domains)); higher = stronger binding of the SH3 domain to the peptide
# AgAbp1 = target: AgAbp1
# Description: (§1)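 GST-tagged SH3 domains from S. cerevisiae (Sc), A. gossypii (Ag), C. albicans (Ca) and S. pombe (Sp) were incubated at 10 ug/ml overnight at 4 C on cellulose SPOT membranes carrying 292 synthetic 15-mer peptides mined from the S. cerevisiae proteome (cysteines replaced by serines). Binding was detected with anti-GST antibody, HRP secondary and chemiluminescence, quantified with Genespotter, and reported as normalized spot intensities averaged over biological replicates.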
# AgBbc1 = target: AgBbc1
# Description: as §1
# AgBem1-D1 = target: AgBem1-D1
# Description: as §1
# AgBzz1-D1 = target: AgBzz1-D1
# Description: as §1
# AgBzz1-D2 = target: AgBzz1-D2
# Description: as §1
# AgCyk3 = target: AgCyk3
# Description: as §1
# AgFus1 = target: AgFus1
# Description: as §1
# AgHof1 = target: AgHof1
# Description: as §1
# AgHse1 = target: AgHse1
# Description: as §1
# AgLsb1 = target: AgLsb1
# Description: as §1
# AgLsb4 = target: AgLsb4
# Description: as §1
# AgMyo5 = target: AgMyo5
# Description: as §1
# AgNbp2 = target: AgNbp2
# Description: as §1
# AgRvs167 = target: AgRvs167
# Description: as §1
# AgSho1 = target: AgSho1
# Description: as §1
# AgSla1-D1-D2 = target: AgSla1-D1-D2
# Description: as §1
# AgSla1-D3 = target: AgSla1-D3
# Description: as §1
# CaAbp1-D1 = target: CaAbp1-D1
# Description: as §1
# CaAbp1-D2 = target: CaAbp1-D2
# Description: as §1
# CaBbc1 = target: CaBbc1
# Description: as §1
# CaBem1-D1 = target: CaBem1-D1
# Description: as §1
# CaBzz1-D1 = target: CaBzz1-D1
# Description: as §1
# CaBzz1-D2 = target: CaBzz1-D2
# Description: as §1
# CaCyk3 = target: CaCyk3
# Description: as §1
# CaFus1 = target: CaFus1
# Description: as §1
# CaHof1 = target: CaHof1
# Description: as §1
# CaHse1 = target: CaHse1
# Description: as §1
# CaLsb1 = target: CaLsb1
# Description: as §1
# CaLsb4 = target: CaLsb4
# Description: as §1
# CaMyo5 = target: CaMyo5
# Description: as §1
# CaNbp2 = target: CaNbp2
# Description: as §1
# CaRvs167 = target: CaRvs167
# Description: as §1
# CaRvs167-3 = target: CaRvs167-3
# Description: as §1
# CaSho1 = target: CaSho1
# Description: as §1
# CaSla1-D1-D2 = target: CaSla1-D1-D2
# Description: as §1
# CaSla1-D3 = target: CaSla1-D3
# Description: as §1
# ScAbp1 = target: ScAbp1
# Description: as §1
# ScBbc1 = target: ScBbc1
# Description: as §1
# ScBem1-D1 = target: ScBem1-D1
# Description: as §1
# ScBzz1-D1 = target: ScBzz1-D1
# Description: as §1
# ScBzz1-D2 = target: ScBzz1-D2
# Description: as §1
# ScCyk3 = target: ScCyk3
# Description: as §1
# ScFus1 = target: ScFus1
# Description: as §1
# ScHof1 = target: ScHof1
# Description: as §1
# ScHse1 = target: ScHse1
# Description: as §1
# ScLsb1 = target: ScLsb1
# Description: as §1
# ScLsb2 = target: ScLsb2
# Description: as §1
# ScLsb3 = target: ScLsb3
# Description: as §1
# ScLsb4 = target: ScLsb4
# Description: as §1
# ScMyo3 = target: ScMyo3
# Description: as §1
# ScMyo5 = target: ScMyo5
# Description: as §1
# ScNbp2 = target: ScNbp2
# Description: as §1
# ScPex13 = target: ScPex13
# Description: as §1
# ScRvs167 = target: ScRvs167
# Description: as §1
# ScSho1 = target: ScSho1
# Description: as §1
# ScSla1-D1-D2 = target: ScSla1-D1-D2
# Description: as §1
# ScSla1-D3 = target: ScSla1-D3
# Description: as §1
# SpAbp1-D1 = target: SpAbp1-D1
# Description: as §1
# SpBbc1 = target: SpBbc1
# Description: as §1
# SpBzz1-D1 = target: SpBzz1-D1
# Description: as §1
# SpBzz1-D2 = target: SpBzz1-D2
# Description: as §1
# SpCyk3 = target: SpCyk3
# Description: as §1
# SpHof1 = target: SpHof1
# Description: as §1
# SpHof1-2 = target: SpHof1-2
# Description: as §1
# SpHof1-3 = target: SpHof1-3
# Description: as §1
# SpHse1 = target: SpHse1
# Description: as §1
# SpLsb1 = target: SpLsb1
# Description: as §1
# SpLsb4 = target: SpLsb4
# Description: as §1
# SpMyo1 = target: SpMyo1
# Description: as §1
# SpNbp2 = target: SpNbp2
# Description: as §1
# SpPex13 = target: SpPex13
# Description: as §1
# SpRvs167 = target: SpRvs167
# Description: as §1
# SpSla1-D1-D2 = target: SpSla1-D1-D2
# Description: as §1
# SpSla1-D3 = target: SpSla1-D3
# Description: as §1
binder,measurement,setting,value
LKVTPGRRAPTISKI,SPOT peptide array binding signal intensity,AgAbp1,22
same,SPOT peptide array binding signal intensity,AgBbc1,41
same,SPOT peptide array binding signal intensity,AgBem1-D1,63.5
same,SPOT peptide array binding signal intensity,AgBzz1-D1,81
same,SPOT peptide array binding signal intensity,AgBzz1-D2,24
same,SPOT peptide array binding signal intensity,AgCyk3,3
same,SPOT peptide array binding signal intensity,AgFus1,22
same,SPOT peptide array binding signal intensity,AgHof1,15
same,SPOT peptide array binding signal intensity,AgHse1,18.5
same,SPOT peptide array binding signal intensity,AgLsb1,≤ 0
same,SPOT peptide array binding signal intensity,AgLsb4,≤ 0
same,SPOT peptide array binding signal intensity,AgMyo5,5.5
same,SPOT peptide array binding signal intensity,AgNbp2,1920
same,SPOT peptide array binding signal intensity,AgRvs167,1.17
same,SPOT peptide array binding signal intensity,AgSho1,≤ 0
same,SPOT peptide array binding signal intensity,AgSla1-D1-D2,7.5
same,SPOT peptide array binding signal intensity,AgSla1-D3,1
same,SPOT peptide array binding signal intensity,CaAbp1-D1,435
same,SPOT peptide array binding signal intensity,CaAbp1-D2,160
same,SPOT peptide array binding signal intensity,CaBbc1,247
same,SPOT peptide array binding signal intensity,CaBem1-D1,5
same,SPOT peptide array binding signal intensity,CaBzz1-D1,154
same,SPOT peptide array binding signal intensity,CaBzz1-D2,148
same,SPOT peptide array binding signal intensity,CaCyk3,18
same,SPOT peptide array binding signal intensity,CaFus1,≤ 0
same,SPOT peptide array binding signal intensity,CaHof1,0.5
same,SPOT peptide array binding signal intensity,CaHse1,0.5
same,SPOT peptide array binding signal intensity,CaLsb1,≤ 0
same,SPOT peptide array binding signal intensity,CaLsb4,≤ 0
same,SPOT peptide array binding signal intensity,CaMyo5,6.25
RKRRTHLRLPLIRSN,SPOT peptide array binding signal intensity,AgAbp1,23
same,SPOT peptide array binding signal intensity,AgBbc1,105
same,SPOT peptide array binding signal intensity,AgBem1-D1,130
same,SPOT peptide array binding signal intensity,AgBzz1-D1,2
same,SPOT peptide array binding signal intensity,AgBzz1-D2,34.5
same,SPOT peptide array binding signal intensity,AgCyk3,2
same,SPOT peptide array binding signal intensity,AgFus1,1070
same,SPOT peptide array binding signal intensity,AgHof1,107
same,SPOT peptide array binding signal intensity,AgHse1,1100
same,SPOT peptide array binding signal intensity,AgLsb1,≤ 0
same,SPOT peptide array binding signal intensity,AgLsb4,137
same,SPOT peptide array binding signal intensity,AgMyo5,0.5
same,SPOT peptide array binding signal intensity,AgNbp2,63.8
same,SPOT peptide array binding signal intensity,AgRvs167,2.83
same,SPOT peptide array binding signal intensity,AgSho1,37.5
same,SPOT peptide array binding signal intensity,AgSla1-D1-D2,29.5
same,SPOT peptide array binding signal intensity,AgSla1-D3,2.25
same,SPOT peptide array binding signal intensity,CaAbp1-D1,243
same,SPOT peptide array binding signal intensity,CaAbp1-D2,301
same,SPOT peptide array binding signal intensity,CaBbc1,211
same,SPOT peptide array binding signal intensity,CaBem1-D1,41.5
same,SPOT peptide array binding signal intensity,CaBzz1-D1,73.5
same,SPOT peptide array binding signal intensity,CaBzz1-D2,71
same,SPOT peptide array binding signal intensity,CaCyk3,20
same,SPOT peptide array binding signal intensity,CaFus1,1220
same,SPOT peptide array binding signal intensity,CaHof1,0.25
same,SPOT peptide array binding signal intensity,CaHse1,29.6
same,SPOT peptide array binding signal intensity,CaLsb1,≤ 0
same,SPOT peptide array binding signal intensity,CaLsb4,85
same,SPOT peptide array binding signal intensity,CaMyo5,0.5
same,SPOT peptide array binding signal intensity,CaNbp2,406
same,SPOT peptide array binding signal intensity,CaRvs167,19
same,SPOT peptide array binding signal intensity,CaRvs167-3,42
same,SPOT peptide array binding signal intensity,CaSho1,478
same,SPOT peptide array binding signal intensity,CaSla1-D1-D2,≤ 0
same,SPOT peptide array binding signal intensity,CaSla1-D3,4.62
same,SPOT peptide array binding signal intensity,ScAbp1,27
same,SPOT peptide array binding signal intensity,ScBbc1,31.1
same,SPOT peptide array binding signal intensity,ScBem1-D1,61.2
same,SPOT peptide array binding signal intensity,ScBzz1-D1,15.5
same,SPOT peptide array binding signal intensity,ScBzz1-D2,21.2
same,SPOT peptide array binding signal intensity,ScCyk3,98
same,SPOT peptide array binding signal intensity,ScFus1,573
same,SPOT peptide array binding signal intensity,ScHof1,2.75
same,SPOT peptide array binding signal intensity,ScHse1,1680
same,SPOT peptide array binding signal intensity,ScLsb1,0.25
same,SPOT peptide array binding signal intensity,ScLsb2,1
same,SPOT peptide array binding signal intensity,ScLsb3,532
same,SPOT peptide array binding signal intensity,ScLsb4,29.8
same,SPOT peptide array binding signal intensity,ScMyo3,≤ 0
same,SPOT peptide array binding signal intensity,ScMyo5,0.625
same,SPOT peptide array binding signal intensity,ScNbp2,164
same,SPOT peptide array binding signal intensity,ScPex13,1.12
same,SPOT peptide array binding signal intensity,ScRvs167,16.8
same,SPOT peptide array binding signal intensity,ScSho1,1440
same,SPOT peptide array binding signal intensity,ScSla1-D1-D2,268
same,SPOT peptide array binding signal intensity,ScSla1-D3,9.5
same,SPOT peptide array binding signal intensity,SpAbp1-D1,91.2
same,SPOT peptide array binding signal intensity,SpBbc1,2.5
same,SPOT peptide array binding signal intensity,SpBzz1-D1,189
same,SPOT peptide array binding signal intensity,SpBzz1-D2,≤ 0
same,SPOT peptide array binding signal intensity,SpCyk3,2
same,SPOT peptide array binding signal intensity,SpHof1,299
same,SPOT peptide array binding signal intensity,SpHof1-2,9
same,SPOT peptide array binding signal intensity,SpHof1-3,1060
same,SPOT peptide array binding signal intensity,SpHse1,622
same,SPOT peptide array binding signal intensity,SpLsb1,0.5
same,SPOT peptide array binding signal intensity,SpLsb4,260
same,SPOT peptide array binding signal intensity,SpMyo1,9
same,SPOT peptide array binding signal intensity,SpNbp2,350
same,SPOT peptide array binding signal intensity,SpPex13,13
same,SPOT peptide array binding signal intensity,SpRvs167,9.33
same,SPOT peptide array binding signal intensity,SpSla1-D1-D2,≤ 0
same,SPOT peptide array binding signal intensity,SpSla1-D3,≤ 0
